Laboratory results from PubChem BioAssay AID504447 (The Scripps Research Institute Molecular Screening Center, 2011).
Potency and affinity values are given separately. Activity calls are given as the source filed them. Where a call stands in place of a potency, no number is given. No rule for the calls is given here.

Molecular target: Peroxisome proliferator-activated receptor gamma (Homo sapiens) (UniProt P37231)
Experiment: PPARg partial agonists, dose response, cell-based, luminescence, assay provider (AID 504447)

Peroxisome proliferator-activated receptor gamma (Homo sapiens), sequence (P37231 whole entry, looked up): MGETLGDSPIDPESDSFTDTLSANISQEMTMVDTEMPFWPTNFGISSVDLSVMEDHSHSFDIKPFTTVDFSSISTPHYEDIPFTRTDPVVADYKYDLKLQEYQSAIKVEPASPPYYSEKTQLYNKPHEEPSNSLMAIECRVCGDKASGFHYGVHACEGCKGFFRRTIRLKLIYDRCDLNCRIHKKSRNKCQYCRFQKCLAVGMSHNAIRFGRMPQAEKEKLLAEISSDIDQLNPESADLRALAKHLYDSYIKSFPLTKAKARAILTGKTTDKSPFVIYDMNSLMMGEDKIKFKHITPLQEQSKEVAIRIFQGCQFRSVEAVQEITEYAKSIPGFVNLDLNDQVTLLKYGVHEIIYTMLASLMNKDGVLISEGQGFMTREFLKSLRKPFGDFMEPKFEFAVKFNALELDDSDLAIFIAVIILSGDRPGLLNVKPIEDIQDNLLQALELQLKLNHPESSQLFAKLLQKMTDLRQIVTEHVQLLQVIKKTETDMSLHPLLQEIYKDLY

For `CC(C)OC(=O)CCN1C(=O)/C(=C/c2ccccc2)SC1=S`, the outcome was “inactive”.
With `O=C1CC(N2CCN(Cc3ccc4c(c3)OCO4)CC2)C(=O)N1Cc1ccc(N2CCCC2=O)cc1` (stereo not drawn) the outcome was “inactive”.
In the case of `COc1cc(/C=C(\NC(=O)c2ccccc2)C(=O)NC(C(=O)O)c2ccccc2)cc(OC)c1OC` (stereo not drawn), the outcome is reported as “inactive”.
With `CCOc1cccc(/C(O)=C2/C(=O)C(=O)N(CCN3CCOCC3)C2c2ccncc2)c1` (stereo not drawn) the outcome was “inactive”.
With `CCOc1cccc(/C(O)=C2/C(=O)C(=O)N(Cc3ccco3)C2c2ccncc2)c1` (stereo not drawn) the outcome was “inactive”.
`CC(Oc1ccc2c(c1)oc(=O)c1ccccc12)C(=O)NC(Cc1c[nH]c2ccc(O)cc12)C(=O)O` (stereo not drawn) was tested, and the outcome was “inactive”.
In the case of `CCOc1ccc(CN2CCN(Cc3cccc4nonc34)CC2CCO)cc1` (stereo not drawn), the outcome is reported as “inactive”.
In the case of `COc1ccc(O)c(C(=O)c2cc(C#N)c(=O)n(-c3ccc(Cl)cc3)c2)c1`, the outcome is reported as “inactive”.
For `O=C1C(=O)N(CCCn2ccnc2)C(c2ccc(Cl)cc2)/C1=C(\O)c1ccc2c(c1)OCCO2` (stereo not drawn), the outcome was “inactive”.
For `O=C(c1nc2ccccn2c1CN1CCCC(O)C1)N1CCN(C2CCCCC2)CC1` (stereo not drawn), the outcome was “inactive”.
For `Cc1ccc2cc(CN(Cc3ccccc3)Cc3nnnn3C3CCCC3)c(=O)[nH]c2c1`, the outcome was “inactive”.
With `S=C(NCCc1ccccc1)N1CCn2cccc2C1c1ccncc1` (stereo not drawn) the outcome was “inactive”.
For `O=C(c1cccc(N2C(=O)C3C4C=CC(C4)C3C2=O)c1)N1CCN(c2ccccc2Cl)CC1` (stereo not drawn), the outcome was “inactive”.
With `O=C(O)CCN1C(=O)/C(=C/c2ccccc2Cl)SC1=S` the outcome was “inactive”.
With `O=c1c2cn(Cc3ccc(F)cc3)c3ccc(F)cc3c-2nn1Cc1ccc(F)cc1` the outcome was “inactive”.
In the case of `COc1ccc(-c2cc(C(=O)NC(C)c3ccccn3)c3ccccc3n2)cc1OC` (stereo not drawn), the outcome is reported as “inactive”.
`COc1ccc(C=NNS(=O)(=O)c2ccc(F)cc2)cc1COc1cc(F)ccc1[N+](=O)[O-]` was tested, and the outcome was “inactive”.
With `Cc1ccc2nc(N3C(=O)C(O)=C(C(=O)c4ccco4)C3c3ccc(O)cc3)sc2c1` (stereo not drawn) the outcome was “inactive”.
`Cc1cc(N2C(=O)C(O)=C(C(=O)c3cccs3)C2c2cccc(Br)c2)no1` (stereo not drawn) was tested, and the outcome was “inactive”.
With `O=C(O)CCN1C(=O)/C(=C/c2ccc(C(F)(F)F)cc2C(F)(F)F)SC1=S` the outcome was “inactive”.
`Cc1c(-n2cc(C(=O)c3cc(F)ccc3O)cc(C#N)c2=O)c(=O)n(-c2ccccc2)n1C` was tested, and the outcome was “inactive”.
For `Cc1cc(C)c2nc(N3C(=O)C(O)=C(C(=O)c4ccco4)C3c3ccc(O)cc3)sc2c1` (stereo not drawn), the outcome was “inactive”.
With `CCOc1cc(C2C(C(=O)OC)=CN(Cc3ccc(Cl)cc3)C=C2C(=O)OC)ccc1O` the outcome was “inactive”.
